Source: PubChem BioAssay
The source made the active and inactive calls.

What was measured:
[1] = binders of probe aFSTL3 on microarray, primary screen, stem cell growth factor project, biochemical, small-molecule microarray, fluorescence 635/667 (AID 1064); details: higher = more signal;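 further: measures binding of the biotinylated anti-FSTL3 antibody to printed compounds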
[2] = binders from COS7 lysate, DM2A8 probe, primary screen, torsin A project, cell lysate, small-molecule microarray, fluorescence 635/667 (AID 1065); details: higher = more signal, COS7 lysate expressing mutant human TOR1A
[3] = binders of probe aFGF2 on microarray, primary screen, stem cell growth factor project, biochemical, small-molecule microarray, fluorescence 635/667 (AID 1067); details: higher = more signal;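 further: measures binding of biotinylated aFGF2 protein to printed compounds on slides; z-score merges feature fluorescence and signal-to-noise across triplicate slides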
[4] = binders of probe aFGF10 on microarray, primary screen, stem cell growth factor project, biochemical, small-molecule microarray, fluorescence 635/667 (AID 1071); details: higher = more signal;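 further: score merges 667 nm spot intensity and signal to noise from triplicate slides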
[5] = target: Neurogenic locus notch homolog protein 2 (Homo sapiens) (UniProt Q04721); experiment: Notch2 binders on small-molecule microarrays, primary screen, biochemical, small-molecule microarray, 635 nm fluorescence, stem cell growth factors (AID 1073); details: Notch2 binding, higher = more signal
Chain of Neurogenic locus notch homolog protein 2 (Homo sapiens) (Q04721 whole entry, looked up, canonical isoform): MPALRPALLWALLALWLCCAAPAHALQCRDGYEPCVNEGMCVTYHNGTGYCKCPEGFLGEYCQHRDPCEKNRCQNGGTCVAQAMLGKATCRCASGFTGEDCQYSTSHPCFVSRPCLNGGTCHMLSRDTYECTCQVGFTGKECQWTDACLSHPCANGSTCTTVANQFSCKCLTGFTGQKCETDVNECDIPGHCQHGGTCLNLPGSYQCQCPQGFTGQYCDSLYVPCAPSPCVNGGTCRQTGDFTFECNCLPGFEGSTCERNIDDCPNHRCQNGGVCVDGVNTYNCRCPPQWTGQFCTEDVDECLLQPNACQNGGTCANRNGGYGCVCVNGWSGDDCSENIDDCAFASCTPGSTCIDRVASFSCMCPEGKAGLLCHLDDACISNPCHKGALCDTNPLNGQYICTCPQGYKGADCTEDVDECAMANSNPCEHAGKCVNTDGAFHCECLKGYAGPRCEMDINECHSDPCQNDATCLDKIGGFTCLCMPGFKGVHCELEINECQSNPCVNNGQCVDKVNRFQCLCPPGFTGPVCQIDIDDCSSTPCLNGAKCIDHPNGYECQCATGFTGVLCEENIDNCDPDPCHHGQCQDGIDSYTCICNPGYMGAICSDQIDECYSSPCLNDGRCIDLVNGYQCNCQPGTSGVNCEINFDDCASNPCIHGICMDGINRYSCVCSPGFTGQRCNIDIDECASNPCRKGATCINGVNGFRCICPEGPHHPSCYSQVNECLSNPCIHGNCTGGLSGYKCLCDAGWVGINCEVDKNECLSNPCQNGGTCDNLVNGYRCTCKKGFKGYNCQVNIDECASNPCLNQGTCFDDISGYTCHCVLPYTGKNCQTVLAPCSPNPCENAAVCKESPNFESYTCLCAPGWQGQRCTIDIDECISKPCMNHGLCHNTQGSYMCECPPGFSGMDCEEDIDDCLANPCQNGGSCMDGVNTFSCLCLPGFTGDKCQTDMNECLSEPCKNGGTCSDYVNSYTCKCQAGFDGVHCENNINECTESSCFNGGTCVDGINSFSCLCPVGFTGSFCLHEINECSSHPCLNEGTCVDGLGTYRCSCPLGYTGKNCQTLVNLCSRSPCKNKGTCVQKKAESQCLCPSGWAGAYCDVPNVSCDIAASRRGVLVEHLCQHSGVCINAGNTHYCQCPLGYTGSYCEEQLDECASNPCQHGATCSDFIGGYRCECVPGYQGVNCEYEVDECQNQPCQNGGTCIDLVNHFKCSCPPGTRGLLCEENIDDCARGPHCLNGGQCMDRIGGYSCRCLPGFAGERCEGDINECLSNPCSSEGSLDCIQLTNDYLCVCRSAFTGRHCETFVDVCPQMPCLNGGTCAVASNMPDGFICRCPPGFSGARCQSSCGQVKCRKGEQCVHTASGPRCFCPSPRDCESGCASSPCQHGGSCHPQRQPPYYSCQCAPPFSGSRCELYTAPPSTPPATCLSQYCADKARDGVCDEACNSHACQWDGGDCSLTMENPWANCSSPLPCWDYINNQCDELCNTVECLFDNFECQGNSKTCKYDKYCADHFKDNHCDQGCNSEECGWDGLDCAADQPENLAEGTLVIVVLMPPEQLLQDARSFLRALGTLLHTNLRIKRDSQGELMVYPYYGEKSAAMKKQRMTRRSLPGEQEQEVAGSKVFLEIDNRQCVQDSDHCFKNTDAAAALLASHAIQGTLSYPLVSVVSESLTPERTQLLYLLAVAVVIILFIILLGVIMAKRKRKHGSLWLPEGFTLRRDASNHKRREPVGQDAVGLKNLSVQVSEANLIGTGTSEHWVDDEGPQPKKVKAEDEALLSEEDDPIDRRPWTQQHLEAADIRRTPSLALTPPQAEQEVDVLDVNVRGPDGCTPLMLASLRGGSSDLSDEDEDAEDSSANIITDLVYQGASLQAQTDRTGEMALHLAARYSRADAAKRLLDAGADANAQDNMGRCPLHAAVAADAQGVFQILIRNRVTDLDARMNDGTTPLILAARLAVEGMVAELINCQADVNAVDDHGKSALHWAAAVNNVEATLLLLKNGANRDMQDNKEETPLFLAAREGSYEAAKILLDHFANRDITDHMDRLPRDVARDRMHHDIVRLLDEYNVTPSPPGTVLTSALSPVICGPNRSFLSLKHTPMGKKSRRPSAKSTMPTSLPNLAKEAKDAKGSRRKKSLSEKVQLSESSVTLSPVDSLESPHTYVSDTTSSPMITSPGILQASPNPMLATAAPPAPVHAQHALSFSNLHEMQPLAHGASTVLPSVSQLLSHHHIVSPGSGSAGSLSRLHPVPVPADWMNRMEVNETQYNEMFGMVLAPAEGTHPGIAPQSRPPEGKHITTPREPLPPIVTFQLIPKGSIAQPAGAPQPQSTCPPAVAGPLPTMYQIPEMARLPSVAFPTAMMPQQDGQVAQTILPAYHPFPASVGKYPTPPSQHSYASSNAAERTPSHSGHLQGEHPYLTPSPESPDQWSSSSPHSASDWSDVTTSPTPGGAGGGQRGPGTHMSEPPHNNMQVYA

[6] = target: Pro-neuregulin-1, membrane-bound isoform (Homo sapiens) (UniProt Q02297); experiment: NRG1 binders on small-molecule microarrays, primary screen, psychiatric disease protein project, biochemical, small-molecule microarray, fluorescence 635/667 (AID 1075); details: NRG1 binding, 635 nm fluorescence, higher = more signal;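 further: score combines 667 nm spot fluorescence with signal to noise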
Chain of Pro-neuregulin-1, membrane-bound isoform (Homo sapiens) (Q02297 whole entry, looked up, the tested form may be a part, canonical isoform): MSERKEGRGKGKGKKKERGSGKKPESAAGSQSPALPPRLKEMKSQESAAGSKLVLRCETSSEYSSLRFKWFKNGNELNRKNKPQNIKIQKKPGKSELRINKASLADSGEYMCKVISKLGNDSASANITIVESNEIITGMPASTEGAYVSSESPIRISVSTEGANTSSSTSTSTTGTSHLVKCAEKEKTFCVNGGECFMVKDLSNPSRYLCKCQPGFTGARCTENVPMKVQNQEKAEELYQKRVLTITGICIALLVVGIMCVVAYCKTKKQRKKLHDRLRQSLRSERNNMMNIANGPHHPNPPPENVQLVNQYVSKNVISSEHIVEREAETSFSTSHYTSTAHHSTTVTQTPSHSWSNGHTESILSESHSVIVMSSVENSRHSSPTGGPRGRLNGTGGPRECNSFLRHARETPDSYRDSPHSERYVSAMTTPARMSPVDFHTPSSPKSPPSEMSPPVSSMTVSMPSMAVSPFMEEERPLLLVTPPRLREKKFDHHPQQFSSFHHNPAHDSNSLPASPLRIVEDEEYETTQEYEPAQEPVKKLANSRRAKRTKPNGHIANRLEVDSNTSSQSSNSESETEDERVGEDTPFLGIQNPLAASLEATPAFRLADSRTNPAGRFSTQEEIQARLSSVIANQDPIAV

[7] = test system: Neuregulin-1 EGF-like domain; experiment: binders of neuregulin-1 EGF-like domain, primary screen, biochemical, small-molecule microarray, 635 nm fluorescence (AID 1081); details: small-molecule microarray binding, higher = more signal;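 further: binding of the protein to compounds printed on small-molecule microarray slides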
[8] = FRG1 promoter luciferase signal modulators, primary screen, FRG1 inhibition for FSHD, cell-based, C2C12 myotubes, firefly/Renilla luciferase, luminescence (AID 1084); details: higher = more signal, called active from +8 up or from −8 down
[9] = binders of probe aFST on microarray, primary screen, stem cell growth factor project, biochemical, small-molecule microarray, fluorescence 635/667 (AID 1086); details: higher = more signal;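 further: score merges 667 nm fluorescence with signal-to-noise of each printed compound spot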
[10] = binders of probe aHhip on microarray, primary screen, stem cell growth factor project, biochemical, small-molecule microarray, fluorescence 635/667 (AID 1087); details: higher = more signal;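 further: score merges spot fluorescence at 667nm with spot signal to noise ratio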
[11] = test system: PRMT1 (protein arginine N-methyltransferase 1); experiment: PRMT1 binders on small-molecule microarrays, primary screen, biochemical, small-molecule microarray, 635 nm fluorescence (AID 1088); details: small-molecule microarray binding, higher = more signal;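 further: binding of Prmt1 protein to compounds spotted on small-molecule microarray slides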
[12] = yeast growth modulation, basal conditions, primary screen, YJM789 clinical isolate, OD600, 24 h (AID 1089);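 further: growth of clinical yeast isolate S. cerevisiae YJM 789 seeded 1000 cells per well; test concentration not given here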; details: S. cerevisiae YJM789 growth, higher = more signal, called active from +8 up or from −8 down
[13] = fission yeast growth modulation, primary screen, strain 972, OD600, 24 h, no modulator (AID 1090);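 further: basal condition with compound alone and no growth modifier present; test concentration not given here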; details: S. pombe 972 growth, higher = more signal, called active from +8 up or from −8 down
[14] = S. cerevisiae growth modulation with rapamycin, primary screen, strain BY4716, OD600, 96 h (AID 1091); details: higher = more signal, called active from +8 up or from −8 down; further: test concentration not given here
[15] = target: Torsin-1A-interacting protein 2 (Homo sapiens) (UniProt Q8NFQ8); experiment: LULL1 binders on small-molecule microarray, primary screen, cell lysate, human LULL1 lysate, 635/667 nm fluorescence (AID 1092); details: hLULL1 lysate binding, 635 nm fluorescence, higher = more signal;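 further: probe is lysate of COS7 cells overexpressing human LULL1; score merges per-feature 667 nm fluorescence with signal-to-noise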
Chain of Torsin-1A-interacting protein 2 (Homo sapiens) (Q8NFQ8 whole entry, looked up): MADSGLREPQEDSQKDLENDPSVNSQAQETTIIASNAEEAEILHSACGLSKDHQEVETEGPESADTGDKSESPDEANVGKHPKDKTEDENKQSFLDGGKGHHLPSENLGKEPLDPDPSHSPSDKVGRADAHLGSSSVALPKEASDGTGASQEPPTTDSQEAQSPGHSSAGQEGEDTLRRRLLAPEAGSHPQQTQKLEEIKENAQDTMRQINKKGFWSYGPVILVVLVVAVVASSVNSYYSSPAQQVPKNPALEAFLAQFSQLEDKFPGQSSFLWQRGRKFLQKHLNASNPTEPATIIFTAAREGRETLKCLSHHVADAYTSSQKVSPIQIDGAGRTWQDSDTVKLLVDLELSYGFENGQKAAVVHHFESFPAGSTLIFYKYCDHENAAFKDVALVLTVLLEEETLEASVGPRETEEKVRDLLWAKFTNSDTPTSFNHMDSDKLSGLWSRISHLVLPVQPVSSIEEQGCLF

[16] = E. coli growth modulation, two-sided OD650, primary screen, E. coli filamentation project, strain DRC41, 24 h (AID 1093); details: OD650, 24 h, higher = more signal, called active from +8 up or from −8 down;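 further: MC1000 strain lacking acrAB efflux and sulA so SOS filamentation is blocked; test concentration not given here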
[17] = small-molecule microarray binders of probe aLefty2, primary screen, biochemical, biotinylated probe, 635/667 nm fluorescence (AID 1094); details: higher = more signal;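 further: score merges spot fluorescence near 667 nm with spot signal-to-noise ratio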
[18] = test system: Noggin (protein binding on small-molecule microarray); experiment: Noggin binders on small-molecule microarray, primary screen, biochemical, 635/667 nm fluorescence (AID 1095); details: 635 nm fluorescence, higher = more signal;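 further: score merges 667 nm feature fluorescence with signal to noise over triplicate slides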
[19] = target: Neurogenic locus notch homolog protein 3 (Homo sapiens) (UniProt Q9UM47); experiment: NOTCH3 binders on small-molecule microarray, primary screen, biochemical, 635/667 nm fluorescence (AID 1096); details: NOTCH3 binding, 635 nm fluorescence, higher = more signal
[20] = small-molecule microarray binders of probe aEGFR, primary screen, biochemical, biotinylated probe, 635/667 nm fluorescence (AID 1097); details: higher = more signal;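 further: probe is a biotinylated anti-EGFR antibody binding compounds printed on slides; score combines fluorescence near 667 nm and signal to noise of each spot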

Row | Compound | composite z-score [1] | composite z-score [2] | composite z-score [3] | composite z-score [4] | composite z-score [5] | composite z-score [6] | composite z-score [7] | z-score [8] | composite z-score [9] | composite z-score [10] | composite z-score [11] | z-score [12] | z-score [13] | z-score [14] | composite z-score [15] | z-score [16] | composite z-score [17] | composite z-score [18] | composite z-score [19] | composite z-score [20]
1 | COC(=O)CC=C[C@@H](C)[C@@H](C=NOCC[C@@H]1C=C[C@H](OC(C)=O)[C@@H](COC(C)=O)O1)NS(=O)(=O)c1ccc(C)cc1 | -0.186 | 1.86 | -0.129 | -0.371 | -0.134 | -0.512 | -0.123 | 0.0469 (inactive) | 0.153 | -0.0296 | 0.477 | 0.787 (inactive) | 0.466 (inactive) | -0.448 (inactive) | -0.0098 | 0.545 (inactive) | 0.135 | 0.706 | -0.213 | 0.0511
2 | O=C(NN=C1C[C@@H](O)[C@@H](O)[C@@H]2[C@@H]3C(=O)N(C4CCCCC4)C(=O)[C@@H]3CC[C@H]12)OCc1ccccc1 | 1.01 | 0.553 | 0.0679 | 0.0977 | 1.1 | -0.131 | -0.287 | -0.242 (inactive) | 0.324 | -0.558 | -0.511 | 0.298 (inactive) | 0.267 (inactive) | 0.799 (inactive) | 0.352 | -0.0442 (inactive) | -0.0239 | -0.177 | -0.0963 | -0.0461
3 | O=C1[C@H]2[C@H]3[C@H](O)[C@H](O)CC(=NOCc4ccccc4)[C@@H]3CC[C@H]2C(=O)N1Cc1ccc2c(c1)OCO2 | -0.138 | -0.247 | -0.0583 | 0.321 | 0.376 | 0.299 | -0.0604 | 1.1 (inactive) | 0.357 | 0.0922 | 0.231 | -0.559 (inactive) | 0.437 (inactive) | -0.789 (inactive) | 0.664 | 1.1 (inactive) | -0.17 | 0.297 | 0.428 | 0.0761
4 | CO[C@H]1COC(=O)CC=C[C@H](C)[C@@H](OC)COC(=O)[C@@H](C)COC(=O)CC=C[C@@H]1C | -0.834 | 2.17 | -0.152 | -0.938 | -1.22 | -0.652 | -0.513 | -0.862 (inactive) | 0.0281 | 0.106 | 1.48 | 0.235 (inactive) | -1.41 (inactive) | -0.487 (inactive) | -0.108 | -0.176 (inactive) | -0.235 | 2.04 | -0.399 | -0.0171
5 | Cn1c(=O)n2n(c1=O)[C@H]1[C@H](O)[C@@H]3O[C@@H]3C(=NOCc3ccccc3)[C@H]1CC2 | -0.266 | 0.125 | -0.085 | -0.0229 | 0.0633 | -0.257 | 0.0977 | -0.928 (inactive) | -0.0977 | -0.0088 | 0.241 | 0.409 (inactive) | -0.41 (inactive) | -0.115 (inactive) | 2.31 | 0.703 (inactive) | -0.185 | -0.173 | 0.525 | -0.118
6 | C#CCCCON=C1C[C@@H](O)[C@@H](O)[C@@H]2[C@@H]3C(=O)N(CC)C(=O)[C@@H]3CC[C@@H]12 | -0.572 | 0.278 | -0.143 | 0.722 | 0.656 | 0.614 | 0.636 | -0.0351 (inactive) | 0.276 | 0.235 | 0.677 | -0.0246 (inactive) | 0.267 (inactive) | 1.25 (inactive) | 0.187 | 0.439 (inactive) | -0.0478 | 0.167 | 0.426 | -0.0972
7 | COC(=O)CC=C[C@@H](C)[C@@H](C=NO[C@H](C)c1cn([C@H](CO)Cc2ccccc2)nn1)NS(=O)(=O)c1ccc(C)cc1 | -0.468 | 2.12 | -0.165 | -0.147 | -0.303 | -0.211 | 0.0224 | -0.25 (inactive) | 0.227 | -0.251 | 0.915 | -0.798 (inactive) | 0.359 (inactive) | -0.824 (inactive) | 0.786 | -0.297 (inactive) | -0.0407 | 0.857 | -0.0329 | 0.168
8 | COC(=O)CC=C[C@@H](C)[C@@H]1C=C[C@H](O)[C@@H](CO)O1 | -0.202 | 0.124 | -0.106 | 0.376 | 0.432 | -0.196 | -0.0778 | -0.163 (inactive) | 0.225 | -0.176 | -0.266 | 0.773 (inactive) | 1.08 (inactive) | 0.531 (inactive) | 0.296 | 0.426 (inactive) | -0.177 | 0.381 | 0.601 | -0.338
9 | C[C@H]1CC[C@H]2C(=O)OC(CO)CN2[C@@H]1c1ccc(Br)cc1 (stereo not given in full) | -0.321 | 0.414 | -0.145 | -0.0786 | -0.453 | -0.365 | 0.374 | -0.761 (inactive) | -0.104 | -0.0645 | 0.14 | -0.276 (inactive) | -0.315 (inactive) | 0.603 (inactive) | -0.467 | 0.458 (inactive) | -0.236 | 0.0982 | -0.0249 | -0.145
10 | CCOC(=O)[C@H](Cc1ccccc1)NC(=O)CCC1CC(OC(=O)NCCc2ccc(F)cc2)CC2(CCCC(COC(=O)NCCc3ccccc3OC)O2)O1 (stereo not given in full) | -0.582 | 0.238 | -0.0592 | 0.82 | 0.879 | 0.729 | 1.22 | 0.865 (inactive) | 0.759 | -0.134 | 1.4 | -0.053 (inactive) | 0.932 (inactive) | 0.785 (inactive) | 2.18 | -0.715 (inactive) | -0.157 | 0.955 | 1.13 | 0.0846
